Measured values reported in publication PMC5540273 (PLoS ONE, 2017).

Tests used:
Settings in all cases: concentration: 1 μM, replicates: in singlicate; n = 1
PIP5K1A = test system: PIP5K1A
PIP5K1C = test system: PIP5K1C
PIP5K2B = test system: PIP5K2B
PIP5K2C = test system: T1, PIP5K2C
T1 construct: gene PIP4K2C

PKAC-alpha = test system: T2, PKAC-alpha
T2 construct: gene PRKACA

PKAC-beta = test system: T3, PKAC-beta
T3 construct: gene PRKACB

PKMYT1 = test system: PKMYT1
PKN1 = test system: PKN1
PKN2 = test system: PKN2
PLK1 = test system: PLK1
PLK2 = test system: PLK2
PLK3 = test system: PLK3
PLK4 = test system: PLK4
PRKCD = test system: PRKCD
PRKCE = test system: PRKCE
PRKCH = test system: PRKCH
PRKCI = test system: PRKCI
PRKCQ = test system: PRKCQ
PRKD1 = test system: PRKD1
PRKD2 = test system: PRKD2
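Also: KINOMEscan kinase panel screen.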

| SMILES | %Inh (PIP5K1A) | %Inh (PIP5K1C) | %Inh (PIP5K2B) | %Inh (PIP5K2C) | %Inh (PKAC-alpha) | %Inh (PKAC-beta) | %Inh (PKMYT1) | %Inh (PKN1) | %Inh (PKN2) | %Inh (PLK1) | %Inh (PLK2) | %Inh (PLK3) | %Inh (PLK4) | %Inh (PRKCD) | %Inh (PRKCE) | %Inh (PRKCH) | %Inh (PRKCI) | %Inh (PRKCQ) | %Inh (PRKD1) | %Inh (PRKD2) |
| --- | --- | --- | --- | --- | --- | --- | --- | --- | --- | --- | --- | --- | --- | --- | --- | --- | --- | --- | --- | --- |
| Nc1cccc(-c2ccc3c(N)n[nH]c3c2)c1 [GSK2193613] | 0% | 28% | 0% | 16% | 0% | 4% | 8% | 0% | 0% | 0% | 0% | 0% | 4% | 68% | 11% | 61% | 0% | 20% | 0% | 2% |
| CCNC(=O)/C=C/c1n[nH]c2cc(Sc3ccccc3C(=O)NC)ccc12 | 0% | 0% | 33% | 0% | 4% | 21% | 30% | 0% | 17% | 0% | 17% | 18% | 91.9% | 6% | 3% | 0% | 5% | 0% | 3% | 14% |
| COc1cc(Nc2nccc(N3CCC(NC(=O)Nc4ccc5c(c4)OCO5)C3)n2)cc(OC)c1OC (stereo not drawn) [GSK1379766] | 19% | 56% | 0% | 92.3% | 0% | 0% | 0% | 35% | 0% | 2% | 0% | 2% | 48% | 0% | 8% | 0% | 11% | 0% | 0% | 0% |
| O=C(O)C(F)(F)F.O=c1[nH]ccc2nc(N[C@@H]3CCNC3)nc(Nc3ccc4c(c3)S(=O)(=O)CC4)c12 [GSK2181306] | 57% | 84% | 84% | 76% | 24% | 43% | 16% | 0% | 71% | 31% | 5% | 0% | 97.4% | 99.1% | 97.9% | 92.9% | 78% | 53% | 92.1% | 96.2% |
| Cn1cc(-c2ccc3c(c2)CCN3C(=O)Cc2cc(F)cc(F)c2F)c2c(N)ncnc21 [GSK2634140] | 10% | 0% | 13% | 12% | 0% | 4% | 0% | 0% | 0% | 0% | 0% | 0% | 0% | 0% | 0% | 17% | 0% | 20% | 100% | 0% |
| CS(=O)(=O)c1cccc(CNc2nc(Nc3ccc4c(c3)CCC(=O)N4)ncc2C(F)(F)F)c1 | 61% | 58% | 59% | 69% | 0% | 0% | 0% | 49% | 2% | 0% | 29% | 31% | 51% | 4% | 0% | 0% | 13% | 0% | 0% | 0% |
| CN(C)c1ncnc2nc[nH]c12 [SKF-31736] | 0% | 0% | 0% | 10% | 0% | 0% | 4% | 0% | 1% | 12% | 20% | 30% | 1% | 0% | 3% | 0% | 0% | 0% | 0% | 0% |
| Cc1cccc(Nc2nc(N[C@H]3CCCC[C@H]3N)ncc2C(N)=O)c1.Cl [GSK986310] | 0% | 63% | 9% | 12% | 19% | 29% | 16% | 34% | 9% | 1% | 0% | 0% | 16% | 53% | 56% | 43% | 28% | 53% | 50% | 56% |
| COc1cccc(NC(=O)NCCNc2ccnc(Nc3ccc(F)cc3)n2)c1 [GSK1379879] | 40% | 63% | 13% | 29% | 0% | 0% | 1% | 12% | 0% | 0% | 0% | 0% | 4% | 0% | 18% | 5% | 20% | 12% | 0% | 0% |
